# Source: ChEMBL document CHEMBL3988442, “University of Dundee, Small-Polar-MMV Screening Library” (2021)
# Target: AMP-activated protein kinase, AMPK (Homo sapiens) (UniProt P54646+O43741+P54619+Q9UGJ0+Q9Y478+Q13131+Q9UGI9)
# Experiment: AMP-dependent Kinase enzyme assay. An in vitro enzyme assay that detects ADP turnover that is directly proportional to AMPK activity. This uses naive AMPK that is activated during the assay with MK-8722
# Assay type: functional
# Design: scale not given: direction of the effect not stated beside the values
# Details: 30 µM
row,SMILES,Percent Effect [%]
1,Nc1nc(CC(=O)N2CCCC(CCc3cccc(F)c3)C2)cc(=O)[nH]1 (centres undefined),-9.77
2,CC(NC(=O)NCc1ccccn1)c1cccs1 (centres undefined),-0.209
3,Cc1ccccc1C(=O)NC[C@@H]1CCN(C(=O)CN2CCCC2)C[C@H]1O,-0.0834
4,O=C1CN(Cc2cn(C3CCN(C4CSCCSC4)CC3)nn2)CCN1,-9.53
5,COc1ccccc1CNC(=O)C(C)N1CC(n2cc(C)cn2)C1 (centres undefined),3.01
6,O=C1CN(c2ccc(C(=O)N3CCc4ccccc43)cn2)CCN1,5.07
7,CCN(CC)C(CNC(=O)c1ccnc(N(C)C)c1)c1ccsc1 (centres undefined),-4.85
8,Cn1ccnc1-c1cn(CCc2nnc(N)s2)nn1,-14.9
9,O=C(NCc1csc2ccc(Cl)cc12)c1cc2n(n1)CCNC2,10.6
10,Cc1cc(-c2cnc(N3CCCC(C)C3)nc2C(C)C)on1 (centres undefined),10.4
11,CCc1cc(CN2CCCCC2c2ccc(F)cc2)on1 (centres undefined),2.23
12,c1csc(N2CCCN(c3ncnc4sccc34)CC2)n1,21.9
13,COc1ccc(NC(=O)N2CCC(CSC)C2)cc1C (centres undefined),-6.6
14,CCCC(C#N)NC(=O)c1sccc1CC (centres undefined),6.7
15,CCNC(=O)[C@@H]1C[C@@H](N)CN1C(=O)c1[nH]c2ccccc2c1CC,13.5
16,CC(CN1CCOC1=O)NC(=O)c1ccccc1Oc1ccccc1 (centres undefined),8.72
17,CN(CCNC(=O)Nc1ccn(C)n1)Cc1ccc(F)cc1,3.18
18,CN(c1ncc(S(N)(=O)=O)s1)C1CCc2ccccc21 (centres undefined),8.8
19,COc1ccc(OC)c(C(C(=O)O)N2CCSCC2)c1 (centres undefined),0.166
20,Cc1ncc2c(n1)CN(Cc1nc(-c3ccsc3)oc1C)CC2,-40.6

row,SMILES,Percent Effect [%]
1,CCNc1ncc(CN2CCOC(Cc3cccc(OC)c3)C2)cn1 (centres undefined),0.956
2,Cc1cc(C)c2[nH]c(C(=O)NCCN3CCNC3=O)c(C)c2c1,11.1
3,N#CC1(NC(=O)c2ccc(F)cc2OC(F)F)CCOCC1,1.96
4,Cc1csc(N2CCN(Cc3ccccn3)CC2)n1,-1.61
5,COCCCNC(=O)Cc1nc(-c2ccncc2)n[nH]1,14.5
6,CCC(C(=O)NCCc1coc(-c2ccc(C)cc2)n1)N(C)C (centres undefined),6.54
7,Cc1ccc(C)c(CN(CC(N)=O)C(C)C)c1,-8.2
8,CCCOc1ccccc1CCCNc1ncnc2oc(C)nc12,2.11
9,COc1ccc(C(=O)N2CCN(C(=O)CCCc3cn[nH]c3)CC2)cc1,3.5
10,CCN1CC(COC(=O)c2cc(C)nn2CC)CC1=O (centres undefined),5.06
11,O=C(NCC1CCOC1)c1cc(-c2ccc(F)cc2)[nH]n1 (centres undefined),-0.741
12,O=C(COc1cccc(Cl)c1)N1CCOCC(O)(CN2CCCC2)C1 (centres undefined),6.36
13,O=C(c1cccc2ccnn12)N1CCC[C@H]1CN1CCCC1,-0.374
14,CC(C)[C@@H]1CN(c2ccc(F)cn2)C[C@H]1NS(C)(=O)=O,-3.59
15,CCc1cc(N2CCC(NCCc3ccc(C)o3)CC2)nc(C)n1,5.69
16,Cc1cnn(C2CN(Cc3nc4cc(Cl)ccc4n3C)C2)c1,-6.13
17,Nc1nc(O)cc(N2CCC(c3cc(Cc4ccccc4)n[nH]3)CC2)n1,-82.1
18,CCN1CC2(CCN(CC3COCCO3)CC2)OC1=O (centres undefined),-1.21
19,COC(=O)c1ccc(C(=O)NCc2ccco2)nc1,-1.39
